Screening data as filed in PubChem.
Hits are enriched below; roughly 1.6% of the tested compounds scored in any of these assays.
Her2 expr inh = inhibitors of Her2 protein expression, primary screen, SKBR-3 cells, AlphaScreen, 66K library; 65,000 tested, 0.69% active; SKBR-3 HER2 protein level, 18-24 h; stronger effect = lower value; Receptor tyrosine-protein kinase erbB-2 (Homo sapiens), P04626; HER2 level % of control, % at 10 µM;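 active = HER2 level under 5% of the carrier-only control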;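 note: 100% = DMSO carrier and 0% = 500 nM PU-H71 HSP90 inhibitor; lower value means stronger loss of Her2 protein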
Hsp90 block = tumor Hsp90 inhibitors, primary screen, cell lysate, fluorescence polarization, NCI-N417 lysate; Heat shock protein HSP 90-alpha (Homo sapiens), P07900; 64,000 tested, 0.35% active; inhibition, % at 30 µM; Cy3B-geldanamycin FP displacement;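 active = inhibition above 50%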;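 note: 0% = tracer plus lysate wells and 100% = tracer alone without lysate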
SK-BR-3 tox 24h = SK-BR-3 proliferation inhibitors, primary screen, cell-based, human, 24 h; AID 847, 2007; viability, % at 10 µM; 41,000 tested, 0.47% active; SK-BR-3 viability, CellTiter-Glo ATP luminescence; stronger effect = lower value;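 active = viability at or below the median of all test compounds minus 3 SD, in both replicates if run twice, cut at about 45% in these data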;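 note: 100% = median untreated cell wells and 0% = median positive control drug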
PKA kinase inh = inhibitors of human PKA kinase activity, primary screen, biochemical, ATP-depletion luminescence, Kemptide substrate; PKA Kemptide phosphorylation, Kinase-Glo ATP luminescence; inhibition, % at 6 µM; 65,000 tested, 0.1% active;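 active = inhibition above the screen-wide mean inhibition plus 3 SD, cut at about 21% in these data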
ROCK2 inh = inhibitors of human ROCK2 kinase, primary screen, biochemical, high-throughput, luminescence; 60,000 tested, 0.35% active; inhibition, % at 6 µM; Rho-associated protein kinase 2 (Homo sapiens), O75116; AID 604, 2007; purified ROCK2, Kinase-Glo ATP depletion luminescence;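 active = inhibition above the screen-wide mean inhibition plus 3 SD, cut at about 18% in these data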;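 note: plate controls were DMSO wells for no effect and Y-27632 control wells after no-enzyme background subtraction for full effect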
Target sequence (O75116 whole entry, looked up): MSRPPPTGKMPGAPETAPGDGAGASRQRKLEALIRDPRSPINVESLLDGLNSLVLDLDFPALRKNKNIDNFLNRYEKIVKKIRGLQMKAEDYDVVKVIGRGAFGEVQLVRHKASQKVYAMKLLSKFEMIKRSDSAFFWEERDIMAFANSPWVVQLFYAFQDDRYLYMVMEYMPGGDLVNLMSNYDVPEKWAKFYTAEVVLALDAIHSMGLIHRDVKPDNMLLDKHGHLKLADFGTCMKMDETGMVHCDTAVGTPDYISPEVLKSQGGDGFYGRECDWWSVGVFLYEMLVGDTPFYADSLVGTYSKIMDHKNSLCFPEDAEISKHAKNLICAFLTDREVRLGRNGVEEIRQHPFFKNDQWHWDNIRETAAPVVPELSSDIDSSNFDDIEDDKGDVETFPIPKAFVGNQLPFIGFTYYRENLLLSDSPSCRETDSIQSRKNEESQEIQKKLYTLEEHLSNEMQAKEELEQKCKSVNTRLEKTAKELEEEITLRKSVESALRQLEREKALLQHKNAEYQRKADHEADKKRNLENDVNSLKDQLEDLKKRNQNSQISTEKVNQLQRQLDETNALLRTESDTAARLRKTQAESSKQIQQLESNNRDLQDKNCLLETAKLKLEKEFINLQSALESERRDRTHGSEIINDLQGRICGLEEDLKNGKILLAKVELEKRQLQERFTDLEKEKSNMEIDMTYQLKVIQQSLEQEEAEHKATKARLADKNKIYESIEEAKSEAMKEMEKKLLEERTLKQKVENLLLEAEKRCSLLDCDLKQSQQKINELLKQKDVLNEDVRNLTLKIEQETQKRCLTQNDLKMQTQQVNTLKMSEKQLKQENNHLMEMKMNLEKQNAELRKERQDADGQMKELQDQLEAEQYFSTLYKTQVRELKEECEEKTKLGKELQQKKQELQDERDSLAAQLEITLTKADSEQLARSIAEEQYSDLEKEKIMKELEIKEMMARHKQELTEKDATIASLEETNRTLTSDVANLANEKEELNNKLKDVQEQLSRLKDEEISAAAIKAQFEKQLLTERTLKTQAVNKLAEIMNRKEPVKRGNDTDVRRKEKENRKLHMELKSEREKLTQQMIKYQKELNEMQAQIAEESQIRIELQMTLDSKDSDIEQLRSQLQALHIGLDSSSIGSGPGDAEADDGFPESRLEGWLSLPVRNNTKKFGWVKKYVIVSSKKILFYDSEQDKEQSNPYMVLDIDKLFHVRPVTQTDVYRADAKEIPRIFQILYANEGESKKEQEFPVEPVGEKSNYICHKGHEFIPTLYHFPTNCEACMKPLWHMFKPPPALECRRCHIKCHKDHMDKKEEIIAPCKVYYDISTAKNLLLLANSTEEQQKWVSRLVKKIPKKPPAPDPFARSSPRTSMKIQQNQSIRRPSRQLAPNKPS
WNV protease inh = inhibitors of WNV NS2B-NS3 protease, primary screen, biochemical, fluorogenic substrate; fluorogenic substrate Ex360/Em465; stronger effect = lower value; z-score (no concentration beside the values); 65,000 tested, 0.18% active; AID 577, 2007; in the data active = z-score below about -3
An asterisk follows results filed as active; x = not tested or not shown.

SMILES | Her2 expr inh | Hsp90 block | SK-BR-3 tox 24h | PKA kinase inh | ROCK2 inh | WNV protease inh
COc1ccc(N2C(=O)C(CC(=O)O)S/C2=C\C(C)=O)cc1 (stereo unspecified) | 86 | x | 31* | 4 | x | 1.5
Cn1c(NCC(O)c2ccccc2)nc2c1c(=O)n(Cc1ccc(Cl)cc1)c(=O)n2C (stereo unspecified) | -28* | -8 | 95 | -1 | 0 | -0.25
COc1cc(NCCCCN)c2ncccc2c1 | x | 27 | x | x | x | x
O=C(CSc1ccc2nnc(-c3ccc(F)cc3)n2n1)N1CCOCC1 | 100 | 0 | x | 9 | 3 | 0.16
CN(C)/C=N/c1sc2c(c1C#N)CCC2 | 114 | -1 | x | 4 | 4 | -0.89
Cc1ccc(/C=c2\sc3nc(-c4ccco4)nn3c2=O)o1 | 49 | -4 | 97 | 10 | 8 | -1.5
CCn1c(CSc2nnc(-c3ccc4c(c3)OCO4)o2)nc2cc(S(=O)(=O)N(C)C)ccc21 | 83 | -4 | x | 5 | 3 | -0.34
CCn1c(SCC(=O)Nc2ccc3c(c2)c2ccccc2n3CC)nnc1-c1ccco1 | 83 | -3 | x | -6 | -11 | -3*
CC(=O)OCCNc1cc(N2CCN(C)CC2)c2noc3c2c1C(=O)c1ccccc1-3 | 93 | 35 | x | 12 | 8 | -0.47
CCC(C(=O)NC1CCCC1)N(C(=O)Cn1nnc(-c2ccc(C)o2)n1)c1cnc2ccccc2c1 (stereo unspecified) | -8.5* | -1 | x | -3 | -1 | -0.45
CC(=O)c1cc(C#N)c(SCc2ccncc2)nc1C | 97 | -10 | 98 | 2 | 28* | 0.34
CCc1ccc(-c2nc(CN3CCC(C(=O)NCCN(CC)c4ccccc4)CC3)c(C)o2)cc1 | -13* | -5 | x | 0 | -8 | 0.99
Cc1nc(Cc2nnc(SCc3nc(N)nc(Nc4ccccc4C)n3)o2)cs1 | 95 | x | 36* | 0 | x | -0.8
Cc1sc2ncnc(Sc3nnnn3-c3ccc(Cl)cc3)c2c1C | -13* | -8 | x | -6 | 0 | 0.39
CC12CCC(C(=O)N3CCN(Cc4ccccc4)CC3)(OC1=O)C2(C)C (stereo unspecified) | 110 | -7 | 92 | 6 | 3 | 0.26
O=C(Cn1cccc1C(=O)c1ccccc1)NCc1ccco1 | 120 | -2 | x | 8 | 4 | 1.1
CCOC(=O)N1CCN(C2=CC(=O)OC23CCCCC3)CC1 | 103 | -1 | 92 | -3 | -1 | -5.2*
CCCCC(C(=O)O)C(C)CC(=O)Nc1cccc(C(=O)O)c1 (stereo unspecified) | -22* | -2 | 101 | 3 | 1 | -0.04
Cc1oc2c(CN(C)C)c(O)ccc2c(=O)c1-c1ccc2ccccc2n1 | 104 | -2 | x | 5 | -1 | -3.1*
COc1cccc(NC(=O)C2CCCN(S(=O)(=O)c3cccc4cccnc34)C2)c1 (stereo unspecified) | 94 | -3 | x | 5 | 5 | -0.29
O=C(Cc1ccccc1)N1CCCC(c2nc(-c3cccs3)no2)C1 (stereo unspecified) | 81 | 1 | 41* | 0 | -2 | 0.29
Cc1ccccc1-c1nc(CN2CCC(C(=O)NCCC3=CCCCC3)CC2)c(C)o1 | -16* | -3 | x | 7 | 5 | -0.22
COc1ccc(C2c3c(oc4c(C)cc(C)cc4c3=O)C(=O)N2Cc2cccnc2)cc1OC (stereo unspecified) | 102 | 3 | 51 | 1 | 3 | 0.88
CCOc1ccc(-c2nnn(CC(=O)Nc3cc(OC)ccc3OC)n2)cc1OCC | 90 | 0 | 88 | 13 | 3 | -0.48
Cc1cc(N2CCC(C(=O)NC3CC3)CC2)nc(-c2ccccc2)n1 | 95 | -3 | 90 | 2 | 2 | -0.38
SMILES | Her2 expr inh | Hsp90 block | SK-BR-3 tox 24h | PKA kinase inh | ROCK2 inh | WNV protease inh
CC(C)(CC(=O)N1CCN(c2ccc(Cl)cc2)CC1)CC1=NS(=O)(=O)c2ccccc2N1 | 96 | -10 | x | 12 | -3 | -0.87
O=C(Nn1c(=S)[nH]c2ccccc2c1=O)c1ccncc1 | 111 | 1 | 75 | 7 | 20* | 1.3
Cc1cc(C)cc(N2C(=O)C3C4C=CC(C4)C3C2=O)c1 (stereo unspecified) | 99 | 1 | 100 | 5 | 6 | -0.27
O=C(CSc1ccc2nnc(-c3cccnc3)n2n1)NCc1ccc2c(c1)OCO2 | -17* | -3 | x | 4 | 4 | 0.06
N#CCCCSc1nnnn1-c1cccc(Cl)c1 | 101 | -2 | 88 | 4 | 8 | 0.8
Nc1cc(OC(=O)c2cccs2)nn1S(=O)(=O)c1ccc(F)cc1 | 135 | 2 | 65 | 11 | 5 | -5.3*
CCN1CCc2c(sc(N)c2C#N)C1 | 63 | -51 | 82 | 7 | 5 | 1.5
CCOC(=O)N1CCC(NC(=O)CCC(=O)N2CC(C)Oc3ccc(Cl)cc32)CC1 (stereo unspecified) | 75 | 3 | 95 | 3 | -1 | -0.47
COCC(C)n1c(C)cc(C(=O)COC(=O)c2c(NC(C)=O)sc(C)c2C)c1C (stereo unspecified) | -11* | -3 | x | -1 | -3 | -0.0018
COc1ccc(OCC(O)COc2ccc(C(=O)O)cc2)cc1 (stereo unspecified) | 97 | 4 | 76 | 3 | 2 | -1.2
O=C(NCCN1CCOCC1)NC1(C(F)(F)F)Oc2ccc(Cl)cc2O1 (stereo unspecified) | 90 | 65* | x | 10 | 7 | -0.73
Cc1ccc(S(=O)(=O)NCCSc2nnnn2-c2ccc(C(N)=O)cc2)cc1 | 92 | 0 | x | 54* | 13 | -1.4
COc1ccc(C(=O)CSc2nnc(CNC(=O)c3ccc(OC)c(OC)c3)n2C)cc1 | 132 | 1 | 103 | 10 | 7 | -0.32
O=C(CSc1ncc(-c2ccc(F)cc2)[nH]1)Nc1cccc(O)c1 | 90 | -1 | 93 | 9 | 25* | -0.57
COC(=O)C1=C(N)Oc2cc(C)n(CCCn3ccnc3)c(=O)c2C1c1ccc(Cl)cc1 (stereo unspecified) | 158 | -1 | 74 | -6 | -6 | 0.71
COc1cc(NS(=O)(=O)c2ccc(Br)cc2)c(OC)cc1NC(=O)c1ccco1 | 62 | 2 | 82 | 9 | 4 | 0.91
O=C1C(SCCO)=C(SCCO)C(=O)c2ccccc21 | x | 89* | x | x | x | x
COc1ccc(N2CCN(C(=O)c3ccc(CNc4c(N5CCOCC5)c(=O)c4=O)cc3)CC2)cc1 | 57 | -3 | x | 3 | 1 | 1.3
CCc1nnc(NC(=O)c2ccc(S(=O)(=O)N(CCOC)CCOC)cc2)o1 | 133 | 2 | 35* | 10 | 2 | 2.3
N#Cc1c(/N=C/c2cccs2)sc2c1CCCCC2 | 53 | -5 | 95 | 6 | 25* | -1
O=C(Nc1cccnc1)c1cnn2cccnc12 | 162 | -3 | 119 | 1 | 1 | 0.48
CCC(C)(C)NCCCCCNc1cc(OC)cc2cccnc12 | x | 0 | x | x | x | x
